For eight molecules, activity change, negative = inhibition, max response and Potency results are on record in PubChem BioAssay (NCATS).

Where “and” joins values, the source holds several entries; their conditions need not be identical. Identical values can stand only once. Inconclusive results are not listed. Calls of active or inactive are those of the source. Unless noted, the call rests on the fitted dose curve; in most records, active means well fitted curve in the direction sought with a large enough effect; inconclusive means small, poorly fitted or top-dose-only effect, or another doubt; inactive means no such curve, though single readings can be large; an effect the other way counts as inactive or inconclusive. Where only a bound is given, the exact number is not on record here.

Assay [1] in a line: qHTS Assay for Lipid Storage Modulators (AID 1519; calls by dose curve; on activity change, negative = inhibition: on the % scale 0 is the no-effect control and ±100 the full control effect). The settings on record: Drosophila S3 cells, BODIPY lipid droplet/cell ratio, laser cytometry, cells loaded with oleic acid; for activity change, negative = inhibition: at 57.5 µM (top of the series). The method in brief:
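Cells seeded at 5,000 per well were treated with compounds over a concentration series and loaded with oleic acid (400 uM, as added). Lipid droplet fluorescence (488 nm excitation, 500-530 nm channel) was read by laser-scanning cytometry and normalized to 20 uM Triacsin C.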
In general terms: qHTS replaces the single test concentration by a dilution series.

The nature of assay [2]: Confirmatory screen GU Rhodamine qHTS for Zika virus inhibitors qHTS (AID 1347157). Further: nearly all actives have a fitted effect of over 70% in size. Further: potency means the concentration at half of the fitted maximal effect.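 On activity change, negative = inhibition: plate controls were no-inhibitor wells for no effect and no-enzyme wells for full effect.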 The method in brief:
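Unlinked NS2B/NS3, 25 nM; Rhod110 peptide, 1.5 microM; compounds, up to 114 microM. Reaction run 15 min at RT in 10 mM Tris-HCl pH 8.0, 0.01% Tween 20; kinetic fluorescence change fitted with a 4-parameter Hill model.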

Assay [3] in a line: ZIKV-mCherry secondary qHTS for Zika virus inhibitors (AID 1347158). Further: top concentration of the series differs between compounds. The method in brief:
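After overnight seeding at 37 °C, Vero cells receive compound and then ZIKV-mCherry (MOI 1). Following 48-72 h infection, cells are fixed, counterstained with Hoechst, and imaged; percent infected cells is derived from an mCherry intensity cut-off of 450 RFU.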

Assay [4] can be described thus: Confirmatory screen NINDS Rhodamine qHTS for Zika virus inhibitors (AID 1347161). Further: potency means the concentration at half of the fitted maximal effect; nearly all actives have a fitted effect of over 60% in size. Put shortly: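 Rhodamine110-peptide cleavage (1.5 µM substrate) by 25 nM linked NS2B-NS3 enzyme at pH 8.0 (Tris, Tween 20), after 15 min RT preincubation with compounds; 15-min fluorescence change normalized to controls and Hill-fitted.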
The test system of assay [5] is Zika virus NS2B-NS3 protease (linked). Briefly: 384 well plate NINDS AMC confirmatory qHTS for Zika virus inhibitors (AID 1347163). Further: potency means the concentration at half of the fitted maximal effect; nearly all actives have a fitted effect of over 50% in size. The method in brief: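 Linked protease 5/30/60 nM final; cpds up to 1 mM final, ~15 min preinc. Substrate Ac-VKTGKR-AMC 30 microM final. RT, dark, 25 min; FI ex 355/em 460; normalized to no-enzyme/no-inhibitor ctrls.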
Assay [6] relates to Zika virus NS2B-NS3 protease (linked construct). In words: 384 well plate NINDS Rhodamine confirmatory qHTS for Zika virus inhibitors (AID 1347164). Further: nearly all actives have a fitted effect of over 65% in size. Further: potency means the concentration at half of the fitted maximal effect.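 On activity change, negative = inhibition: top concentration of the series differs between compounds; plate controls were no-inhibitor control for no effect and no-enzyme control for full effect.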 The method in brief:
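Compounds are incubated about 15 minutes with linked protease (5, 30 or 60 nM final). Rhodamine 110-tagged Ac-LKRR substrate (10 microM final) is added and fluorescence measured after 25 minutes.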

Assay [7] addresses Cytochrome P450 3A4 (Homo sapiens) (UniProt P08684). In words: qHTS Assay for Activators of Cytochrome P450 3A4 (AID 885). Further: nearly all actives have a fitted effect of over 65% in size. Put shortly: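 Human CYP3A4 (20 nM) with Luciferin-PPXE at 25 uM (its KM) in 200 mM KPO4; 10 min compound preincubation, then NADPH regeneration and 60 min reaction at RT. Luciferin read by luminescence; normalized to 57 uM ketoconazole full inhibition.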

The subject of assay [8] is Zika virus NS2B-NS3 protease. Briefly: Primary screen GU AMC qHTS for Zika virus inhibitors (AID 1347154).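 Further: 0% = no-inhibitor control and -100% = no-enzyme control; nearly all actives have a fitted effect of over 70% in size.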 Put shortly: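 Unlinked Zika NS2B hydrophilic domain/NS3 protease domain noncovalent complex (25 nM final) in 10 mM Tris-HCl pH 8.0, 0.01% Tween 20, with AMC peptide substrate. Fluorescence (ex 340, em 450 nm) change over 15 min, room temperature; percent inhibition fitted to 4-parameter Hill equation.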

Assay [9] is described as follows: Tertiary RLuc qRT-PCR qHTS assay for Zika virus inhibitors (AID 1347169). Further: top concentration of the series differs between compounds; on the % scale 0 is the no-effect control and ±100 the full control effect; nearly all actives have a fitted effect of over 55% in size. The method in brief: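 Orthogonal cell-based infection assay using recombinant ZIKV-RLuc (Cambodian) in Vero cells; compound added prior to virus at MOI 1-2. Incubation lasts 48-72 hrs at 37 degrees C before live-cell Renilla substrate is added and luminescence measured.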
(In qPCR the cycle at which signal appears reflects the starting amount.)

In assay [10] the target is Cytochrome P450 1A2 (Homo sapiens) (UniProt P05177). In words: p450-cyp1a2 (AID 410; calls by dose curve; further: potency means the concentration at half of the fitted maximal effect). The method in brief: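 Inhibition was calculated relative to 57 uM furafylline (full inhibition). The reaction used human CYP1A2 at 20nM with Luciferin-ME at its Km, 100uM, driven by an NADPH-regenerating system for 60 min at room temperature.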
Assay [11] has as its target Glucocorticoid receptor (Homo sapiens) (UniProt P04150). Briefly: GR-GFP Redistribution (AID 450;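 active means compounds whose dose series gives a full or clear partial fitted curve of increased nuclear translocation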; further: potency means the concentration at half of the fitted maximal effect). Conditions: U2OS GR-GFP nuclear translocation, laser cytometry, 2 h.
The target is the same in assay [12]. Briefly: GR-EFC Redistribution (AID 451; calls by dose curve; further: potency means the concentration at half of the fitted maximal effect). The settings on record: CHO-K1 GR-EFC translocation, beta-gal luminescence, 2 h. Put shortly:
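CHO-K1 cells stably expressing nuclear-localized β-gal enzyme acceptor and GR fused C-terminally to the enzyme donor fragment; ligand-driven nuclear translocation restores β-gal by complementation. Compounds titrated up to 46 uM final, 2 h at 37 °C; luminescence read.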

Assay [13] concerns the target DNA dC->dU-editing enzyme APOBEC-3G (Homo sapiens) (UniProt Q9HC16). Briefly: qHTS for inhibitors of Vif-A3G interactions: Validation (AID 588379). Further: 0% is about no effect. Put shortly: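 HeLa cells stably expressing Vif and A3G-eYFP, 700 cells/well, incubated overnight at 37 deg C, then exposed to compound overnight at 37 deg C. Inhibition of Vif-mediated degradation read as increased yellow fluorescence (Ex 488/Em 500-530) by laser-scanning cytometry.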

Assay [14] in a line: Primary qHTS for small molecule stabilizers of the endoplasmic reticulum resident proteome: Secreted ER Calcium Modulated Protein (SERCaMP) assay (AID 1508630). Further: on the % scale 0 is the no-effect control and ±100 the full control effect. Put shortly: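 GLuc-SERCaMP-expressing SH-SY5Y cells, pretreated 16 h with compound, are challenged with thapsigargin to empty ER calcium stores; after 4 h, coelenterazine is added directly to the medium and luminescence is imaged.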

[15] abbreviates: measured here: cell count channel max response.
The mark [16] stands for this setting: measured here: lipid channel max response.

Sequence of Glucocorticoid receptor (Homo sapiens) (P04150 whole entry, looked up): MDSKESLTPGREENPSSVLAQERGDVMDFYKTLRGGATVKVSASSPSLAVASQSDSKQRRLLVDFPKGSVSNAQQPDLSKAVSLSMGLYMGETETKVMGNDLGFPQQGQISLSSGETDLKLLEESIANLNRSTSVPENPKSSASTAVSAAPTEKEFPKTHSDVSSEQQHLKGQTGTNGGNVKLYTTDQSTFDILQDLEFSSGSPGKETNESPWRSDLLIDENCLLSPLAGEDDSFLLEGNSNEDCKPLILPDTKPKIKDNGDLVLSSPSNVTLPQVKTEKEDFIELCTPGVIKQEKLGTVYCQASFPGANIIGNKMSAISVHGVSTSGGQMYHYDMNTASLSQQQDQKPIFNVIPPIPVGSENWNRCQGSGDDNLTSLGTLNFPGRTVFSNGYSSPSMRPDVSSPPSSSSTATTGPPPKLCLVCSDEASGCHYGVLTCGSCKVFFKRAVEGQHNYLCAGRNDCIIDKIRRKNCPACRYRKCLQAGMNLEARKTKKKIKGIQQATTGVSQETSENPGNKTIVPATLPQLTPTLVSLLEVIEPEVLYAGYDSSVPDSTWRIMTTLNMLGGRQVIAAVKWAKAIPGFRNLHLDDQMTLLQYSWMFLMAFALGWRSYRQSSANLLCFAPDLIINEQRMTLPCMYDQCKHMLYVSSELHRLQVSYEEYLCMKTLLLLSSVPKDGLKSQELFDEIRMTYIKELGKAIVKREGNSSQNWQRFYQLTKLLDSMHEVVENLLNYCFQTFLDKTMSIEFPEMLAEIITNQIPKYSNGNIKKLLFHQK
Sequence of Cytochrome P450 3A4 (Homo sapiens) (P08684 whole entry, looked up): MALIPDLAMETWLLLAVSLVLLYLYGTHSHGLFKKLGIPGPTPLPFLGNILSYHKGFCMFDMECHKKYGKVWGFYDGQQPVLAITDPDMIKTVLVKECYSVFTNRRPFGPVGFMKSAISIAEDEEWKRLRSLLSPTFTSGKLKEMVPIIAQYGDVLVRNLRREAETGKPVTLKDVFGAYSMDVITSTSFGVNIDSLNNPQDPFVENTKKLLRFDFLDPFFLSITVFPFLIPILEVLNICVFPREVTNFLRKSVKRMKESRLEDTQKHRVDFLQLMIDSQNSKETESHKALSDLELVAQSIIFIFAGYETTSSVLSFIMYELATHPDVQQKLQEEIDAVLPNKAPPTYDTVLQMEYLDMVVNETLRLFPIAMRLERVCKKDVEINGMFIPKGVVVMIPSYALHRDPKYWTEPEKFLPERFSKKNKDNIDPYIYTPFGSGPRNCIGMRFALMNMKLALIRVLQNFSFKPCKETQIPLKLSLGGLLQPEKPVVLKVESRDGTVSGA
Sequence of DNA dC->dU-editing enzyme APOBEC-3G (Homo sapiens) (Q9HC16 whole entry, looked up): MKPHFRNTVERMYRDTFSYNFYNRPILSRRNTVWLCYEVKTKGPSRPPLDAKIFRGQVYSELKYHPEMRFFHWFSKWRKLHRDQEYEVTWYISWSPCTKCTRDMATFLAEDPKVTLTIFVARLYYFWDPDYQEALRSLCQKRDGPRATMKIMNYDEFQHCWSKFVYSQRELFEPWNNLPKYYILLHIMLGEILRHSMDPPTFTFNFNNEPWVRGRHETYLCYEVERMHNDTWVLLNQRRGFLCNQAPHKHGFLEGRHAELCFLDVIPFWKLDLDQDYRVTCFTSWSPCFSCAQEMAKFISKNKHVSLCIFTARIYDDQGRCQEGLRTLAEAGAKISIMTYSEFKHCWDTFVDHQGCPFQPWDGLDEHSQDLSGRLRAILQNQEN
Sequence of Cytochrome P450 1A2 (Homo sapiens) (P05177 whole entry, looked up): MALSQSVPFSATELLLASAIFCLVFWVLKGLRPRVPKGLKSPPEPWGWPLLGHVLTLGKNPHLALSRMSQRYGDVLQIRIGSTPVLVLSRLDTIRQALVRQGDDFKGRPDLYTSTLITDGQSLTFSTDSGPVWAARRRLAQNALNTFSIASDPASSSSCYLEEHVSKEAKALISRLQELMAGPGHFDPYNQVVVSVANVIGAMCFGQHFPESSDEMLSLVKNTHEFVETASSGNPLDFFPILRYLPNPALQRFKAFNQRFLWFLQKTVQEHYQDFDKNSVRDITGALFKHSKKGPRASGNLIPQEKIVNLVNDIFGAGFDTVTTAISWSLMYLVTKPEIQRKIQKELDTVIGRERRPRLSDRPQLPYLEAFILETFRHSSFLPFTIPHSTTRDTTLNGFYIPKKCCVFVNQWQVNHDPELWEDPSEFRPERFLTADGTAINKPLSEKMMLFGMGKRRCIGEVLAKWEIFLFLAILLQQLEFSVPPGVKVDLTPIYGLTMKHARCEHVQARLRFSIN

In the case of `O=C(OC1Cc2c(O)cc(O)cc2OC1c1cc(O)c(=O)c2c(O)c(O)cc(C3Oc4cc(O)cc(O)c4CC3OC(=O)c3cc(O)c(O)c(O)c3)c2c1)c1cc(O)c(O)c(O)c1` (stereo not given), the activity change, negative = inhibition in assay [1] is 15% (inactive). Besides, the max response in assay [1] (setting [15]) is -10.5%; in assay [1] (setting [16]) it was 7.68%. For the same molecule, the Potency was 5.01 µM (active) in assay [2], 11.2 µM (active) in assay [4] and 2.24 µM (active) in assay [5]. Further, the Potency entry in assay [3] and in assay [6] was “inactive” each time.

Regarding `O=C(Nc1c(C(=O)O)oc2ccccc12)c1ccc(C(F)(F)F)cc1`, the Potency in assay [2] was 15.8 µM (active); in [4], 25.1 µM (active); in assay [5], 316 µM (active); in assay [6], 100 µM (active). Further, the Potency result in assay [3] was “inactive”.

As for `CCCCCS(=O)(=O)CCCCCCCCCCn1c(-c2ccc(O)cc2)c(C)c2cc(O)ccc21`, the Potency result in [7] and in assay [8] was “inactive” throughout.

As for `O=C(Nc1ccccc1)c1ccc2c(O)c(S(=O)(=O)c3ccc(Cl)cc3)c(=O)[nH]c2c1`, the results for the Potency in [2] and in assay [4] were 22.4 µM (active) and 14.1 µM (active), respectively. Also, the Potency entry in assay [3] and in assay [9] was “inactive” in each case.

Take `Cc1c(C2(c3cc(C(C)C)c(O)c(Br)c3C)OS(=O)(=O)c3ccccc32)cc(C(C)C)c(O)c1Br`: the values for the Potency in [2], in assay [4] and in [6] were 5.01 µM (active), 5.62 µM (active) and 17.8 µM (active), respectively. Moreover, the Potency result in assay [3] was “inactive”.

For `Nc1c(N=Nc2ccc([N+](=O)[O-])cc2)c(S(=O)(=O)O)cc2cc(S(=O)(=O)O)c(/C=C/c3ccccc3)c(O)c12`, the Potency in [2] is 3.16 µM (active); in [4], 2.82 µM (active); in assay [6], 14.1 µM (active).

Consider `CCc1nn2c(=O)cc(COC(=O)c3ccccc3NC(=O)c3ccc(C(C)(C)C)cc3)nc2s1`, for which, in assay [2], the Potency result was “inactive”.

With `O=C(Nc1ccc(C(=O)Nc2ccc(C(=O)Nc3ccc(S(=O)(=O)O)c4cc(S(=O)(=O)O)cc(S(=O)(=O)O)c34)cc2)cc1)Nc1ccc(C(=O)Nc2ccc(C(=O)Nc3ccc(S(=O)(=O)O)c4cc(S(=O)(=O)O)cc(S(=O)(=O)O)c34)cc2)cc1`, the Potency in assay [10] is 31.6 µM (active); in assay [11], > 46 µM (inactive); in assay [12] it was > 46 µM (inactive); in assay [2] it was 2 µM (active); in [4], 2.24 µM (active) and 1.26 µM (active); in [5] it was 39.8 µM (active). For the same molecule, the Potency in assay [6] is 2.51 µM (active). Moreover, in [1], the activity change, negative = inhibition was 5.27% (inactive). Further, the max response in assay [1] (setting [15]) is -4.46%; in assay [1] (setting [16]) it was 0.0462%. Further, the Potency entry in assay [13], in assay [9] and in assay [14] was “inactive” each time.
